Screens deposited in PubChem by National Center for Advancing Translational Sciences (NCATS).
Shown are actives, neighbours in structure and some others; about 7.4% of the full set was active somewhere.
Rab9 promoter act = Rab9 promoter activation; Huh7 Rab9 promoter-luciferase reporter, luminescence, 24 h; Potency, µM (titrated, usually from 9.22 µM), inactives show at the highest dose activation, negative = inhibition, actives largely listed as activators; actives 2.8% (n = 320,000); also: % of control where 0% means no effect; nearly all actives have a fitted effect of over 60% in size
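Measured in stably transfected Huh7 cells bearing a Rab9 promoter–luciferase construct: 24 h compound treatment at 37 °C, followed by luminescence detection.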
FLuc modulator = counter-screen for miR-21 project: firefly luciferase inhibitors or activators | actives 6.9% (n = 360,000) | purified FLuc, Km substrates, luminescence inhibition | AID 588342 | Potency, µM (top dose mostly 57.5 µM), without a hit: at the top dose activity change, negative = inhibition, usual class: inhibitors | P08659;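 also: plate controls were vehicle for no effect and reference inhibitor for full effect; nearly all actives have a fitted effect of over 55% in size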
Target sequence (P08659 whole entry, looked up): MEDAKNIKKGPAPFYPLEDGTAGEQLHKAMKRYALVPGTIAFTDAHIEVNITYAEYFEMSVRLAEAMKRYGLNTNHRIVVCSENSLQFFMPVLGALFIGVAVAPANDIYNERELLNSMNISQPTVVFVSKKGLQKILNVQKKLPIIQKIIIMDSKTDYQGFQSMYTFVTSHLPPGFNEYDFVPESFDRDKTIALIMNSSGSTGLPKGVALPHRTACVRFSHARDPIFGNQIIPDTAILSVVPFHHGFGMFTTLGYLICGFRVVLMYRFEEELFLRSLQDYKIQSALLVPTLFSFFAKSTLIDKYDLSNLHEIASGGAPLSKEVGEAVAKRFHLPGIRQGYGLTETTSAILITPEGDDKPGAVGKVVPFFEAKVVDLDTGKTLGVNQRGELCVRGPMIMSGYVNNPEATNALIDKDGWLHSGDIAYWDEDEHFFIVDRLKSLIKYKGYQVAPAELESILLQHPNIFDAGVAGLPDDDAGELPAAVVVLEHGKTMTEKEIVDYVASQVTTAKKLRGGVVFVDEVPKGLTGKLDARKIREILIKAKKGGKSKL
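Biochemical qHTS of compounds, final roughly 60 µM downward over six points, against 10 nM purified firefly luciferase using Km concentrations of substrates (10 uM D-luciferin, 10 uM ATP) in Tris acetate pH 7.5 buffer; luminescence output.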
ELG1 genotoxic = genotoxicity induction in ELG1-luciferase HEK293T cells; HEK293T ELG1-luciferase reporter, luminescence, 16 h; Potency, µM (doses to about 46 µM), for the others: top-dose activity change, positive = activation, hits mostly activators; actives 1.3% (n = 330,000); AID 504466; also: % of control where 0% means no effect; nearly all actives have a fitted effect of over 60% in size
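Quantitative HTS format in 1536-well plates. HEK293T ELG1-luciferase reporter cells receive test compound and are incubated 16 hr at 37 °C, 5% CO2; ONE-Glo added, 30 min room temperature, then luminescence read.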
NPC1 promoter act = NPC1 promoter activation. AID 485313. actives 2.4% (n = 320,000). Potency, µM (highest dose often 9.22 µM), for the others: at the highest dose activation, hits mostly activators. Huh7 NPC1 promoter luciferase reporter, 24 h; also: % of control where 0% means no effect; nearly all actives have a fitted effect of over 60% in size
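NPC1 promoter–luciferase Huh7 cells; 24 h compound; luminescence.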
SMN2 splice up = enhancers of SMN2 splice variant expression; AID 1458; Potency, µM (top dose mostly 46.1 µM), without a hit: at the highest dose activity change, positive = activation, most hits filed as activators; actives 2.8% (n = 210,000); HEK293 SMN2-luciferase splicing reporter, luminescence, 30-36 h; also: % of control where 0% means no effect; nearly all actives have a fitted effect of over 55% in size
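HEK293 cells carry an SMN2 […]–luciferase reporter in which exon 7 inclusion puts luciferase in frame. Cells were plated 10-12 h before compound addition, then incubated 30-36 h at 37C. ONE-Glo luminescence was read; sodium butyrate at 4.5 mM final served as control.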
* = called active by the depositor; [ ] = dose if it differs, or a comment. Calls follow the shape of the dose curve; as a rule, active = well fitted curve in the direction sought with a large enough effect; inconclusive = small, poorly fitted or top-dose-only effect, or another doubt; inactive = no such curve, though single readings can be large; an effect the other way counts as inactive or inconclusive. Potency is read from the fitted curve at half-maximal effect.

How did CCn1ccc2cc(S(=O)(=O)N3CCC(C(=O)NCc4ccc(OC)cc4)CC3)ccc21 do in these assays?
FLuc modulator: -10.6%

How did Nc1nc(CSC(=S)N2CCCCC2)nc(Nc2ccccc2)n1 do in these assays?
Rab9 promoter act: inconclusive; FLuc modulator: 26.9µM*; ELG1 genotoxic: inconclusive; NPC1 promoter act: 29.5%; SMN2 splice up: inconclusive

How did COc1cccc(C2=NOC(C(=O)N3CCOCC3)C2)c1 (stereo not drawn) do in these assays?
Rab9 promoter act: inconclusive; FLuc modulator: 19µM*; ELG1 genotoxic: inconclusive; NPC1 promoter act: 3.55µM*; SMN2 splice up: 7.7%

How did CCc1ccc(NC(=O)Cn2c(=O)nc(-c3ccccc3F)c3cc(Cl)ccc32)cc1 do in these assays?
FLuc modulator: 4.3%

What do the screens show for `Cc1cc(NC(=O)Nc2ccc(Cl)cc2)no1`?
Rab9 promoter act: 27.1%; FLuc modulator: inconclusive; ELG1 genotoxic: 11.9%; NPC1 promoter act: 27.1%

Results for C=CCNC(=O)N1CCc2nc(-c3ccccc3)c3c(c2C1)CO[C@@H](C)C3 ?
SMN2 splice up: 46.6%[9.22 µM]

Results for Cn1cc(Cl)c(C(=O)OCC(=O)c2ccccc2)n1 ?
Rab9 promoter act: 1.2%; FLuc modulator: inconclusive; ELG1 genotoxic: 3.4%; NPC1 promoter act: 4.9%

What do the screens show for `Cc1cc(-c2ccccc2)n2ncc(-c3ccccc3)c2n1`?
Rab9 promoter act: 0.501µM*; FLuc modulator: 0.19µM*; ELG1 genotoxic: 0.206µM*; NPC1 promoter act: 2.82µM*; SMN2 splice up: -51.5%

Results for CSc1nc2sc3c(c2c(=O)n1-c1ccccc1)CCC(C(C)(C)C)C3 (stereo not drawn) ?
FLuc modulator: 0.9%; SMN2 splice up: 3.3%

How did O=C(NCC1CCCO1)c1cn(-c2ccccc2)nc1-c1ccc(F)cc1 (stereo not drawn) do in these assays?
Rab9 promoter act: 7.2%; FLuc modulator: 10.7µM*; ELG1 genotoxic: -2.0%; NPC1 promoter act: 2.9%

What do the screens show for `CCc1ccccc1-n1ncc(C(=O)Nc2ccccc2OC)c1C`?
Rab9 promoter act: 4.5%; FLuc modulator: 0.2%; ELG1 genotoxic: -5.5%; NPC1 promoter act: -4.2%

How did Cc1ccc(C2=N/C(=C\c3c(C)nn(-c4ccccc4)c3N3CCCC3)C(=O)O2)cc1 do in these assays?
Rab9 promoter act: -3.0%; FLuc modulator: -0.2%; ELG1 genotoxic: 1.5%; NPC1 promoter act: 1.6%; SMN2 splice up: 2.9%

What do the screens show for `CC1(C)CC(=O)c2cc(-c3nc(-c4ccc(Cl)cc4)cs3)c(=O)[nH]c2C1`?
FLuc modulator: -0.5%; SMN2 splice up: 4.5%

What do the screens show for `c1ccc(-c2nn[nH]n2)cc1`?
Rab9 promoter act: -0.8%; FLuc modulator: 4.1%; ELG1 genotoxic: 0.4%; NPC1 promoter act: -1.6%

How did COc1ccc2nc(NC(=O)CN3C(=O)NC4(CCCC4)C3=O)sc2c1 do in these assays?
Rab9 promoter act: -1.2%; FLuc modulator: 12µM*; ELG1 genotoxic: 0.4%; NPC1 promoter act: 2.0%

What do the screens show for `O=C(Cc1n[nH]c(=O)c2ccccc12)OCC(=O)c1ccc2c(c1)OCCO2`?
Rab9 promoter act: -10.1%; FLuc modulator: 13.5µM*; ELG1 genotoxic: inconclusive; NPC1 promoter act: -7.5%; SMN2 splice up: -18.6%

How did Cc1ccc(NC(=O)c2cc3c(s2)CCCC3)cc1S(=O)(=O)Nc1ccccc1Cl do in these assays?
Rab9 promoter act: -5.4%; FLuc modulator: 16.9µM*; ELG1 genotoxic: -8.2%; NPC1 promoter act: -6.5%; SMN2 splice up: -60.2%

What do the screens show for `Cc1ccc2nc(-c3ccc(NC(=O)CN4CCN(C(=O)c5ccco5)CC4)cc3)sc2c1`?
Rab9 promoter act: inconclusive; FLuc modulator: 4.78µM*; ELG1 genotoxic: inconclusive; NPC1 promoter act: inconclusive; SMN2 splice up: inconclusive

Results for O=C(NCCc1ccccn1)c1ccc2nc(Cc3ccccc3F)oc2c1 ?
Rab9 promoter act: 2µM*; FLuc modulator: 10.7µM*; ELG1 genotoxic: 4.61µM*; NPC1 promoter act: 2.82µM*

How did COc1cccc(NC(=O)CN(C)C(=O)CCNS(=O)(=O)c2ccc(C)cc2)c1 do in these assays?
Rab9 promoter act: -7.2%; FLuc modulator: 1.2%; ELG1 genotoxic: -2.4%; NPC1 promoter act: -3.8%

Results for CCOC(=O)N1CCN(c2ccc(S(=O)(=O)N(Cc3ccccc3)Cc3ccccc3)cn2)CC1 ?
Rab9 promoter act: -31.5%; FLuc modulator: 0.5%; ELG1 genotoxic: 11.6µM*; NPC1 promoter act: -19.9%; SMN2 splice up: -69.4%

How did COc1ccc(/C(N)=N/OC(=O)c2ccco2)cc1 do in these assays?
Rab9 promoter act: 0.355µM*; FLuc modulator: 0.953µM*; ELG1 genotoxic: 0.461µM*; NPC1 promoter act: 0.501µM*; SMN2 splice up: 6.31µM*

How did Cc1c(C(=O)N2CCCC2)oc2ccc(Br)cc12 do in these assays?
Rab9 promoter act: 2.9%; FLuc modulator: inconclusive; ELG1 genotoxic: 24.9%; NPC1 promoter act: 5.4%

What do the screens show for `CCOC(=O)c1cccc(NC(=O)CCCn2nc(C)c3c(C)n(-c4ccccc4)nc3c2=O)c1`?
FLuc modulator: -7.4%

Results for CC(C)(C)n1ncc2c(=O)n(CC(=O)c3ccc(Cl)cc3)cnc21 ?
Rab9 promoter act: 3.16µM*; FLuc modulator: 7.57µM*; ELG1 genotoxic: 17.6%; NPC1 promoter act: 2.82µM*; SMN2 splice up: 17.8µM*

Results for Cc1ccc(F)cc1NC(=O)CCc1c(C)nn(-c2ccc(N3CCOCC3)nn2)c1C ?
FLuc modulator: -14.6%

What do the screens show for `O=C(CCN1C(=O)/C(=C/c2ccco2)SC1=S)Nc1ccc(C(=O)O)c(O)c1`?
Rab9 promoter act: -3.1%; FLuc modulator: 7.57µM*; ELG1 genotoxic: -3.5%; NPC1 promoter act: -1.2%

What do the screens show for `Cc1ccc(OC(=O)c2oc3ccc(F)cc3c2C)c(C)c1`?
Rab9 promoter act: 8.2%; FLuc modulator: 7.57µM*; ELG1 genotoxic: 13.6%; NPC1 promoter act: 22.5%; SMN2 splice up: 16.9%

What do the screens show for `CC(Sc1ncccn1)C(=O)Nc1ccc2c(c1)OCCO2` (stereo not drawn)?
Rab9 promoter act: 17.1%; FLuc modulator: -19.6%; ELG1 genotoxic: 6.7%; NPC1 promoter act: 1.8%

What do the screens show for `COc1ccc(CNc2nnnn2C)c(OC)c1`?
Rab9 promoter act: 1.4%; FLuc modulator: 1.1%; ELG1 genotoxic: -1.2%; NPC1 promoter act: -0.9%

How did NC(N)=NCCCC(=O)O do in these assays?
SMN2 splice up: -8.0%[9.22 µM]

Results for CC(=O)N1CCCC1c1nc2ccccc2n1Cc1cccc(Cl)c1 (stereo not drawn) ?
FLuc modulator: 2.7%

Results for Cc1ccc(/C(N)=N/OC(=O)c2cccs2)cc1 ?
Rab9 promoter act: 4.47µM*; FLuc modulator: 1.9µM*; ELG1 genotoxic: 14.6µM*; NPC1 promoter act: inconclusive; SMN2 splice up: 26.3%[1.84 µM]

Results for Nc1ccccc1SCC(=O)Nc1ccc2c(c1)OCO2 ?
Rab9 promoter act: 3.98µM*; FLuc modulator: 1.6%; ELG1 genotoxic: -0.4%; NPC1 promoter act: inconclusive
